PubChem BioAssay AID651871 (Sanford-Burnham Center for Chemical Genomics, 2012)
Where “and” joins values, the source holds several entries; their conditions need not be identical. Equal entries are not always repeated.

Test system: HL-1
Assay: cardiomyocyte survival under oxidative or metabolic stress – cell-based, panel, H9c2 and HL-1, ATP luminescence, set 2, SAR follow-up (AID 651871);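 further: cells exposed to stressor for 2 h before ATP readout; reference of the scale not given here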
Details: H9c2/HL-1 cardiomyocytes, 2-deoxyglucose stress, with 2-deoxyglucose, run 6, at 19.8 µM (top of the series)

COc1ccc2c(c1OC)C(=O)N1c3ccccc3C(=O)N(Cc3cccc(Cl)c3Cl)C21 (stereo unspecified)
activity (protection/inhibition): 29.6% and 37.4%
